The values below come from PubChem BioAssay.

The nature of assay [1]: inhibitors of TNFa-induced NFkB p65 translocation, primary screen, imaging, HUVEC, MLSMR starter and 10KST1 sets (AID 438;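 active means inhibition above 20% together with a positive visual image hit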;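 further: compound added about 3h40 before a 20 min TNFalpha stimulation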;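 on inhibition: signal is the nuclear over cytoplasmic p65 intensity ratio per well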). Conditions: HUVEC TNFa-induced p65 nuclear translocation; cell count: measured here: nuclei count (cytotoxicity indicator), at 2.08 µM; inhibition: at 2 µM, stronger effect = higher value, 0% TNFa-plus-vehicle, 100% no-TNFa wells.
Assay [2] is described as follows: inhibitors of mutant huntingtin aggregation, primary screen, imaging, exon1htt(103Q)mCFP cells, high-content imaging (AID 483;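 active means visual image review flags a hit and inhibition of aggregation exceeds 20%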;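 further: compound exposure lasted 3 days before fixation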;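 on nuclei count: percent of the per-plate median nuclei count of sample wells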). The settings on record: exon1htt(103Q)mCFP cell line, aggregate imaging, at 2 µM; inhibition of aggregation: stronger effect = higher value; nuclei count: measured here: cell count, toxicity.
Assay [3] can be described thus: inhibitors of E-selectin induction by TNFa, primary screen, imaging, HUVEC, immunofluorescence, MLSMR starter and 10KST1 sets (AID 487;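 active means visually confirmed hit in the image check and inhibition above 20%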;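 on inhibition: signal is fraction of cell area covered by stained E-selectin grains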;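 on nuclei count: 100% = median nuclei count of all wells on the same plate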). Conditions: HUVEC TNFalpha-induced E-selectin immunofluorescence imaging, at 2 µM; inhibition: stronger effect = higher value; nuclei count: measured here: cell number, toxicity.
The target in assay [4] is Voltage-gated potassium channel subunit beta-2 (Rattus norvegicus) (UniProt P62483). In words: KvBeta enzyme negative modulators, primary screen, biochemical, NADPH fluorescence (AID 622).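 Further: slope of raw intensity against log time taken from 70 to 1610 s.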 Conditions: recombinant KvBeta, 4-cyanobenzaldehyde reduction, at 10 µM, stronger effect = higher value.
Chain of Voltage-gated potassium channel subunit beta-2 (Rattus norvegicus) (P62483 whole entry, looked up): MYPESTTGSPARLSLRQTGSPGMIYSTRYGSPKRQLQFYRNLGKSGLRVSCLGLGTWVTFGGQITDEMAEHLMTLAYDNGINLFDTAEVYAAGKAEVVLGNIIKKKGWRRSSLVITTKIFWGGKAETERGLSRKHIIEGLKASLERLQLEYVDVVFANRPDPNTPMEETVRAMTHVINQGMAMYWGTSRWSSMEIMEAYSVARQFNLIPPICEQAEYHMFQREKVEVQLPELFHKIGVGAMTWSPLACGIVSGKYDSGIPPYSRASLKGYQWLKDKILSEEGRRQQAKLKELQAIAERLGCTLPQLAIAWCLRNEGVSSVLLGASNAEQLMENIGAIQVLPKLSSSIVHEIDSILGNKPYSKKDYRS
The target is the same in assay [5]. In words: KvBeta positive modulators, primary screen, biochemical, NADPH fluorescence (AID 623;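 active means NADPH fluorescence slope more negative than the mean of all samples by about 3 SD, 99.7% confidence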;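 further: fluorescence intensity change per second fitted from 20 to 320 s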). The settings on record: Recombinant KvBeta, NADPH fluorescence decrease slope, 10 min; at 10 µM; stronger effect = lower value.
Assay [6] concerns the target Alpha-2C adrenergic receptor (Homo sapiens) (UniProt P18825). Kind of assay: modulators of alpha2C/GIRK thallium flux, primary screen, cell-based, HEK293 alpha2C/GIRK1/2 (AID 624;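 active means fluorescence slope after compound addition differing from the mean of all screened samples at 99.7% confidence, in either direction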;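 further: slope of fluorescence ratio to pre-addition baseline per second over 15 to 24 s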). Conditions: thallium flux BTC fluorescence, at 10 µM, actives lie on both sides.
Assay [7] in a line: inhibitors of Sendai virus-induced IRF3 signaling, primary screen, TLR/RLR signaling modifier project, cell-based, Sendai virus stimulus, luciferase, 10K MLSCN set (AID 602276;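 active means inhibition at or above 50% at 10 µM; inactive means inhibition below 50%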;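 further: firefly luciferase from ISG56 promoter only with Renilla not read in this screen; 0% = Sendai virus plus DMSO and 100% = medium plus DMSO without virus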). Conditions: HEK293 RL24 IRF3 luciferase reporter, at 10 µM, stronger effect = higher value. (In general: In a reporter assay the amount or activity of a reporter protein is the signal.)
A short description of assay [8]: inhibitors of poly I:C-induced TLR3 signaling, primary screen, cell-based, poly I:C stimulus, luciferase, 10K MLSCN set (AID 602277;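 active means inhibition of the reporter signal at or above 50%; inactive means inhibition below 50%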). Conditions: HEK293-TLR3 RL24 IRF3 luciferase reporter, at 10 µM, stronger effect = higher value.

Active and inactive are the calls of the source.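 How the source made its calls, unless noted: active means fluorescence slope higher than the sample average by over 3 SD (cut at about -0.22 in these data, passing the limit was not always enough); inactive means the rest.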

Chain of Alpha-2C adrenergic receptor (Homo sapiens) (P18825 whole entry, looked up): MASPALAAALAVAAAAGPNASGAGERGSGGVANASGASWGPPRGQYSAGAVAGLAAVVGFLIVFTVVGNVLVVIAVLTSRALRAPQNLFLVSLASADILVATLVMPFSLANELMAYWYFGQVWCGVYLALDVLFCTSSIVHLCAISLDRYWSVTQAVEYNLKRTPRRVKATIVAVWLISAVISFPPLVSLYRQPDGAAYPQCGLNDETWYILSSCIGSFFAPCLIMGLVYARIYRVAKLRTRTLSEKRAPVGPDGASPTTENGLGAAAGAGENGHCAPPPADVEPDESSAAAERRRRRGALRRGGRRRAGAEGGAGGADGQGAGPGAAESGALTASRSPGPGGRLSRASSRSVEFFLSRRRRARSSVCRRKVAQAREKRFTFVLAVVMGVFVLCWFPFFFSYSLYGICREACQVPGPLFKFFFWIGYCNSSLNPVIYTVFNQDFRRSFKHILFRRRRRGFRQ

`Cc1c(C(=O)Nc2nnc(C(F)(F)F)s2)oc2ccccc12`: the cell count in assay [1] came out at 778. For the same molecule, the inhibition in assay [1] was -8.8% (inactive); in assay [3], -57.7% (inactive); in assay [7], -13.9% (inactive); in assay [8], -95.9% (inactive). Also, the inhibition of aggregation in assay [2] was -7.7% (inactive). Besides, the nuclei count in assay [2] turned out to be 121%; in assay [3], 108%. The fluorescence slope in assay [4] is -0.419 (inactive). Further, the NADPH fluorescence slope in assay [5] is 2.3e-05 (inactive). In assay [6], the slope is 0.00814 (inactive).
Take `Cc1nnc(NC(=O)CSc2nnc(-c3ccc(S(=O)(=O)N4CCCC4)cc3)n2C)s1`: the cell count in assay [1] came to 575. In addition, the inhibition is -16.3% (inactive) in assay [1], -21.6% (inactive) in assay [3], 17.1% (inactive) in assay [7] and 17.7% (inactive) in assay [8]. In addition, the inhibition of aggregation in assay [2] was 14.6% (inactive). For the same molecule, the nuclei count in assay [2] was determined as 85.9%; in assay [3], 91.4%. The fluorescence slope in assay [4] was -0.495 (inactive). For the same molecule, the NADPH fluorescence slope in assay [5] is -2.2e-05 (inactive). In assay [6], the slope is 0.00452 (inactive).
Consider `Nc1nc(N2CCN(C/C=C/c3ccccc3)CC2)nc2ccccc12`, for which the cell count in assay [1] came out at 563. Further, the inhibition in assay [1] was 7.3% (inactive); in assay [3] it was -58.8% (inactive); in assay [7], 4.65% (inactive); in assay [8] it was 7.48% (inactive). The inhibition of aggregation in assay [2] is 2% (inactive). Moreover, the nuclei count was 69.5% in assay [2] and 139% in assay [3]. In addition, in assay [4], the fluorescence slope was -0.607 (inactive). Also, the NADPH fluorescence slope in assay [5] is -2.5e-05 (inactive). Besides, the slope in assay [6] was 0.00297 (inactive).
As for `O=C(CSc1nc(O)cc(=O)n1-c1ccccc1)N1CCCCC1`, the cell count in assay [1] was found to be 635. Moreover, the inhibition in assay [1] is -8.1% (inactive); in assay [3], -85.5% (inactive); in assay [7] it was 12.3% (inactive); in assay [8], 21% (inactive). Besides, the inhibition of aggregation in assay [2] was -16.4% (inactive). Besides, the figures for the nuclei count in assay [2] and in assay [3] were 103% and 109%, respectively. Also, the fluorescence slope in assay [4] was -0.536 (inactive). Also, in assay [5], the NADPH fluorescence slope is -5.1e-05 (inactive). Further, the slope in assay [6] was 0.00543 (inactive).
In the case of `CC(C)C(C(=O)Nc1ccc2c(c1)OCO2)N1C(=O)c2ccccc2C1=O` (centres undefined), the cell count in assay [1] came out at 696. The inhibition in assay [1] was -1% (inactive); in assay [3], 77.1% (active); in assay [7] it was 14.6% (inactive); in assay [8] it was 25.5% (inactive). For the same molecule, in assay [2], the inhibition of aggregation was 10.6% (inactive). Also, the values for the nuclei count in assay [2] and in assay [3] were 109% and 85%, respectively. The fluorescence slope in assay [4] was -0.411 (inactive). Also, in assay [5], the NADPH fluorescence slope is -8.9e-05 (inactive). Further, the slope in assay [6] is 0.00641 (inactive).
Regarding `O=C(CSc1nnc(-c2ccccc2)o1)NC1CCCCC1`, in assay [1], the cell count worked out at 355. Also, the inhibition in assay [1] was 0% (inactive); in assay [3] it was -10.5% (inactive); in assay [7] it was 5.13% (inactive); in assay [8] it was 0.841% (inactive). Also, the inhibition of aggregation in assay [2] is 8% (inactive). The nuclei count in assay [2] worked out at 109%; in assay [3], 103%. The fluorescence slope in assay [4] is -0.55 (inactive). In addition, the NADPH fluorescence slope in assay [5] was 2e-05 (inactive). The slope in assay [6] is 0.0067 (inactive).
For `COc1ccccc1C(=O)N1CCN(CCc2ccccc2)CC1`, the cell count in assay [1] came to 341. The inhibition was 3.2% (inactive) in assay [1], 6% (inactive) in assay [3], 8.51% (inactive) in assay [7] and 0.325% (inactive) in assay [8]. In addition, the inhibition of aggregation in assay [2] is -5.8% (inactive). For the same molecule, the nuclei count was 100% in assay [2] and 104% in assay [3]. For the same molecule, in assay [4], the fluorescence slope was -0.385 (inactive). In addition, the NADPH fluorescence slope in assay [5] is 1.9e-05 (inactive). Moreover, in assay [6], the slope is 0.00331 (inactive).
As for `CCCn1c(SCC(=O)NCc2ccco2)nc2c1c(=O)n(C)c(=O)n2C`, the cell count in assay [1] worked out at 433. For the same molecule, the inhibition was -9.2% (inactive) in assay [1], -144% (inactive) in assay [3], 16.6% (inactive) in assay [7] and 10.9% (inactive) in assay [8]. Also, the inhibition of aggregation in assay [2] was 16.5% (inactive). The nuclei count is 104% in assay [2] and 160% in assay [3]. The fluorescence slope in assay [4] was -0.379 (inactive). For the same molecule, the NADPH fluorescence slope in assay [5] is -4.1e-05 (inactive). Further, in assay [6], the slope is 0.0049 (inactive).
In the case of `Cc1cccc(NC(=O)CC2NC3CCCCC3NC2=O)c1` (centres undefined), in assay [1], the cell count amounted to 384. The inhibition was -4.8% (inactive) in assay [1], 6.9% (inactive) in assay [3], 13.5% (inactive) in assay [7] and 14.2% (inactive) in assay [8]. The inhibition of aggregation in assay [2] is -8.2% (inactive). Moreover, the nuclei count in assay [2] amounted to 81%; in assay [3], 106%. For the same molecule, in assay [4], the fluorescence slope is -0.358 (inactive). Further, the NADPH fluorescence slope in assay [5] is -2.9e-05 (inactive). The slope in assay [6] was 0.00297 (inactive).
As for `O=S(=O)(Nc1cccnc1)c1ccc2c(c1)OCCO2`, in assay [1], the cell count turned out to be 337. Further, the inhibition in assay [1] is 10.2% (inactive); in assay [3], 16.8% (inactive); in assay [7] it was 13.5% (inactive); in assay [8], 17.6% (inactive). In addition, the inhibition of aggregation in assay [2] was 5.2% (inactive). In addition, the nuclei count in assay [2] is 88.2%; in assay [3] it was 92%. Besides, the fluorescence slope in assay [4] is -0.393 (inactive). In addition, the NADPH fluorescence slope in assay [5] was -4.2e-05 (inactive). Further, in assay [6], the slope is 0.00465 (inactive).
Take `Cc1ccc(-c2cn3cccnc3n2)cc1NC(=O)c1ccc(Br)o1`: in assay [1], the cell count stood at 420. Besides, the inhibition in assay [1] was 4.7% (inactive); in assay [3], -274% (inactive); in assay [7], -11.9% (inactive); in assay [8] it was -53% (inactive). In addition, in assay [2], the inhibition of aggregation was 30.5% (inactive). In addition, the figures for the nuclei count in assay [2] and in assay [3] were 66.8% and 103%, respectively. For the same molecule, the fluorescence slope in assay [4] is -0.0541 (active). Besides, the NADPH fluorescence slope in assay [5] was 1.6e-06 (inactive). For the same molecule, in assay [6], the slope was 0.00595 (inactive).
`O=C(Nc1ccccc1)c1cccc(N2CCCC2=O)c1`: the cell count in assay [1] is 363. Moreover, the inhibition was -6.9% (inactive) in assay [1], -74.1% (inactive) in assay [3], -43.5% (inactive) in assay [7] and -128% (inactive) in assay [8]. Also, the inhibition of aggregation in assay [2] is -3.4% (inactive). Further, the nuclei count in assay [2] was 101%; in assay [3], 88%. In addition, in assay [4], the fluorescence slope was -0.457 (inactive). The NADPH fluorescence slope in assay [5] is 3.8e-05 (inactive). In addition, the slope in assay [6] is 0.00552 (inactive).
Regarding `Cc1c(NS(=O)(=O)c2ccc3c(c2)n(C)c(=O)n3C)c(=O)n(-c2ccccc2)n1C`, the cell count in assay [1] came to 582. In addition, the inhibition in assay [1] was 2.7% (inactive); in assay [3], 28% (inactive); in assay [7], 15.8% (inactive); in assay [8], 13.4% (inactive). For the same molecule, in assay [2], the inhibition of aggregation was -2% (inactive). Also, the results for the nuclei count in assay [2] and in assay [3] were 99.2% and 93%, respectively. In assay [4], the fluorescence slope is -0.616 (inactive). Besides, the NADPH fluorescence slope in assay [5] is 1.5e-05 (inactive). Further, the slope in assay [6] was 0.00372 (inactive).
As to `Cn1c(C(=O)NCCCN2CCN(c3ccc(F)cc3)CC2)cc2c(=O)n(C)c3ccccc3c21`, the cell count in assay [1] is 655. In addition, the inhibition was 1.1% (inactive) in assay [1], -73.4% (inactive) in assay [3], 6.19% (inactive) in assay [7] and 39.1% (inactive) in assay [8]. The inhibition of aggregation in assay [2] was 6.5% (inactive). Moreover, the nuclei count turned out to be 107% in assay [2] and 118% in assay [3]. The fluorescence slope in assay [4] is -0.42 (inactive). In addition, in assay [5], the NADPH fluorescence slope was -6.1e-05 (inactive). Moreover, the slope in assay [6] was 0.00607 (inactive).

A word on the inhibition: it is the drop in the measured response relative to a control, in per cent.
